The source of these data is PubChem BioAssay (NCI).

This is part of a sample that, as a whole, favours compounds with a hit. Of some 83,000 tested, about 20% had one in any assay.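 How to read the values: 0–100, growth inhibition (40 = 60% inhibited); 0, no net growth; -100 to 0, cell death (-40 = 40% of starting cells died; -100 = all dead).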 A number with no mark means an inactive call. Active and inactive are the calls of the source. Rule for the calls: active = growth percent below 10; inactive = the rest.

Test systems include HCT-15 colon; HT29 colon; SNB-75 CNS; SNB-19 CNS; U251 CNS; PC-3 prostate; SK-MEL-5 melanoma; UACC-62 melanoma; LOX IMVI melanoma; SK-MEL-28 melanoma.
Common to all, as to experiment: NCI-60 one-dose screen, 48 h (100 = growth as untreated, 0 = no growth, -100 = all killed)
Details in all cases: 10 µM unless noted

For `COc1ccc(/C=C2\Cc3c(Br)cccc3C2=O)c(OC)c1`, the growth in the assay on HCT-15 colon was 51.1%; in the assay with HT29 colon it was 64.4%; in the assay on SNB-75 CNS it was 70.7%; in the assay with SNB-19 CNS, 53.3%; with U251 CNS, 55.6%; with PC-3 prostate, 81.1%. The growth in the assay on SK-MEL-5 melanoma is 47.9%; in the assay on UACC-62 melanoma, 38.9%; with LOX IMVI melanoma, 59.9%; with SK-MEL-28 melanoma, 64.3%.
Regarding `Oc1ccc(-c2cnc(-c3ccccc3)[nH]2)c(O)c1`, the growth with HCT-15 colon is 107%; in the assay with HT29 colon, 120%; with SNB-75 CNS, 94.2%; in the assay with SNB-19 CNS, 98%; in the assay with U251 CNS, 110%; with PC-3 prostate it was 100%. Further, the growth with SK-MEL-5 melanoma is 105%; with UACC-62 melanoma, 85.6%; in the assay on LOX IMVI melanoma, 105%; in the assay with SK-MEL-28 melanoma it was 105%.
Consider `COc1cc(C2C=C(C)N=C3SC=NN32)cc(OC)c1OC` (stereo not given), for which the growth in the assay with HCT-15 colon is 106%; in the assay on HT29 colon, 101%; in the assay on SNB-75 CNS, 105%; with SNB-19 CNS it was 95.9%; with U251 CNS, 93.5%; with PC-3 prostate it was 72.7%. Further, the growth with SK-MEL-5 melanoma was 103%; in the assay with UACC-62 melanoma, 100%; in the assay on LOX IMVI melanoma, 95.8%; in the assay with SK-MEL-28 melanoma it was 100%.
Consider `C/C(=N\OC(=O)Nc1ccccc1)c1ccccc1`, for which the growth was 96.8% with HCT-15 colon; 105% in the assay with HT29 colon; 87.7% in the assay with SNB-75 CNS; 103% in the assay with SNB-19 CNS; 89.7% in the assay with U251 CNS; 99.4% in the assay with PC-3 prostate. Moreover, the growth with SK-MEL-5 melanoma is 95.6%; in the assay with UACC-62 melanoma, 94.2%; in the assay on LOX IMVI melanoma, 110%; in the assay on SK-MEL-28 melanoma, 101%.
As to `N=C(N)c1ccc(-c2ccc(-c3cc(Cl)cc(Cl)c3)o2)nc1`, the growth is -67.1% (active) in the assay on HCT-15 colon; -81.7% (active) in the assay with HT29 colon; -90.7% (active) in the assay on SNB-75 CNS; -75.6% (active) with SNB-19 CNS; -88.3% (active) with U251 CNS; -29.7% (active) in the assay on PC-3 prostate. The growth with SK-MEL-5 melanoma is 34.7%; with UACC-62 melanoma, -86.2% (active); in the assay with LOX IMVI melanoma, -86.7% (active); in the assay with SK-MEL-28 melanoma, -79.2% (active).
`Cc1ccc(S(=O)(=O)NC(CCC(=O)Nc2ccc(Cl)cc2)C(=O)Nc2ccc(Cl)cc2)cc1` (stereo not given): the growth was 18.9% in the assay with HCT-15 colon; 14.2% in the assay on HT29 colon; -17.2% (active) in the assay with SNB-75 CNS; 14.1% in the assay on SNB-19 CNS; 12.5% in the assay with U251 CNS; 17.8% in the assay with PC-3 prostate. In addition, the growth was 21.2% with SK-MEL-5 melanoma, 2.47% (active) in the assay with UACC-62 melanoma, 6.06% (active) in the assay with LOX IMVI melanoma and 64.3% with SK-MEL-28 melanoma.
For `COc1ccc(C2=Nn3c(nnc3-c3ccc(Cl)cc3N)SC2)cc1`, the growth was 96.1% with HCT-15 colon; 110% with HT29 colon; 85.4% in the assay with SNB-75 CNS; 101% in the assay with SNB-19 CNS; 92.5% in the assay with U251 CNS; 95.1% in the assay on PC-3 prostate. The growth in the assay on SK-MEL-5 melanoma was 97.8%; with UACC-62 melanoma it was 86.6%; in the assay on LOX IMVI melanoma, 89.7%; with SK-MEL-28 melanoma, 97.8%.
Regarding `COc1ccc(-c2cnc3ccnn3c2-c2cc(OC)c(OC)c(OC)c2)cc1`, the growth in the assay with HCT-15 colon is 27.8%; with HT29 colon, 8.99% (active); in the assay on SNB-75 CNS, 5.62% (active); in the assay on SNB-19 CNS it was 56.4%; with U251 CNS, 37.7%; in the assay with PC-3 prostate, 29.9%. For the same compound, the growth with SK-MEL-5 melanoma is 13.6%; in the assay on UACC-62 melanoma, 42.3%; in the assay on LOX IMVI melanoma, 42.5%; in the assay with SK-MEL-28 melanoma, 71.1%.
As for `NS(=O)(=O)c1ccc(N2N=C(c3cccs3)CC2c2ccccc2O)cc1` (stereo not given), the growth in the assay with HCT-15 colon was 4.16% (active); in the assay with HT29 colon, -25.6% (active); with SNB-75 CNS, 30.5%; with SNB-19 CNS, 63.3%; in the assay on U251 CNS, 0.571% (active); in the assay with PC-3 prostate it was 8.13% (active). In addition, the growth in the assay on SK-MEL-5 melanoma is -29.1% (active); in the assay on UACC-62 melanoma, 24.2%; in the assay on LOX IMVI melanoma, 13.5%; with SK-MEL-28 melanoma, 27.3%.
With `CN=C1C=C/C(=N/N=c2/ccn(O)cc2C)C=C1C`, the growth in the assay on HCT-15 colon was 97.2%; in the assay on HT29 colon, 99.5%; with SNB-75 CNS it was 84.4%; with SNB-19 CNS it was 101%; in the assay on U251 CNS it was 102%; with PC-3 prostate, 95.2%. In addition, the growth was 97.8% in the assay with SK-MEL-5 melanoma, 89% with UACC-62 melanoma, 95.4% with LOX IMVI melanoma and 120% with SK-MEL-28 melanoma.
In the case of `C#CC[C@@H]1C[C@]2(C)[C@H]3CC=C4[C@H]5[C@@H](C)[C@H](C)CC[C@]5(C(=O)NCCCCN)CC[C@@]4(C)[C@]3(C)CC[C@H]2C(C)(C)[C@H]1OC(C)=O`, the growth in the assay on HCT-15 colon was 31.9%; in the assay on HT29 colon, 10.5%; in the assay with SNB-75 CNS, 81.1%; in the assay on SNB-19 CNS, 73.9%; in the assay on U251 CNS, 40.7%; with PC-3 prostate, 47.5%. For the same compound, the growth was 94.9% with SK-MEL-5 melanoma, 106% with UACC-62 melanoma, 18.6% with LOX IMVI melanoma and 100% in the assay with SK-MEL-28 melanoma.
With `O=C1/C(=C\c2cccn2C(=O)c2ccccc2)c2ccccc2N1c1c(Cl)cccc1Cl`, the growth in the assay on HCT-15 colon is 64.7%; with HT29 colon, 70%; in the assay with SNB-75 CNS, 71.9%; in the assay on SNB-19 CNS, 87.7%; with U251 CNS, 72.8%; in the assay on PC-3 prostate it was 73.9%. For the same compound, the growth with SK-MEL-5 melanoma is 83%; with UACC-62 melanoma it was 59.1%; in the assay with LOX IMVI melanoma, 37.5%; in the assay with SK-MEL-28 melanoma, 74.1%.
For `C1=C\CCCCN2CC[C@H]3[C@H](CCCC/C=C\CCCN4C[C@@H](CCCCC/1)C[C@@H]3C4)C2`, the growth in the assay on HCT-15 colon was 25.3%; in the assay on HT29 colon, 9.89% (active); with SNB-75 CNS it was 44.3%; in the assay on SNB-19 CNS it was 106%; with U251 CNS it was 72.3%; in the assay with PC-3 prostate it was 76.7%. In addition, the growth was 71% in the assay on SK-MEL-5 melanoma, 92% with UACC-62 melanoma, 65.5% with LOX IMVI melanoma and -90.3% (active) in the assay with SK-MEL-28 melanoma.
